CtBP-E1A inh: inhibitors of CtBP/E1A interaction. AlphaScreen GST-E1A/His-CtBP binding, 1536-well; active compounds read low. activity change, % (no concentration beside the values). actives 0.49% (n = 340,000). AID 651724; in the data active = activity change below about -65%; inconclusive = mostly about -30% to -63%; also: % is scaled to controls: 0 for no effect and ±100 for the full control effect
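GST-E1A and His-tagged CtBP (125 nM each as 5X stock) were preincubated with pin-transferred compound for 2 h at 37 °C in the dark, then glutathione donor and nickel acceptor beads were added for 1 h before AlphaScreen reading.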
Six1-Eya2 inh: blocks human Six1 binding to Eya2. Q15475+O00167. AlphaScreen GST-Six1/His-Eya2 binding, biochemical; active compounds read low. activity change, % (concentration not given with the values). actives 0.56% (n = 360,000); in the data active = activity change below about -65%; inconclusive = mostly about -30% to -63%; also: % is scaled to controls: 0 for no effect and ±100 for the full control effect
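AlphaScreen with GST-Six1 and His-Eya2 (5X mix: 250 nM and 500 nM), glutathione donor and nickel acceptor beads; buffer 50 mM Tris pH 8.0, 300 mM NaCl, 1 mM TCEP; 1 h at 37 C in the dark.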
G9a block: blocks human histone lysine methyltransferase G9a; Potency, µM (doses to about 102 µM), for inactives: at the top dose activity, negative = inhibition, hits mostly inhibitors; AID 504332; actives 8.8% (n = 350,000); G9a H3K9 monomethylation, AlphaScreen, 2 h; Q96KQ7; also: potency is read from the fitted curve at half-maximal effect; % is scaled to controls: 0 for no effect and ±100 for the full control effect; nearly all actives have a fitted effect of over 75% in size
Target sequence (Q96KQ7 913-1193 limits assumed): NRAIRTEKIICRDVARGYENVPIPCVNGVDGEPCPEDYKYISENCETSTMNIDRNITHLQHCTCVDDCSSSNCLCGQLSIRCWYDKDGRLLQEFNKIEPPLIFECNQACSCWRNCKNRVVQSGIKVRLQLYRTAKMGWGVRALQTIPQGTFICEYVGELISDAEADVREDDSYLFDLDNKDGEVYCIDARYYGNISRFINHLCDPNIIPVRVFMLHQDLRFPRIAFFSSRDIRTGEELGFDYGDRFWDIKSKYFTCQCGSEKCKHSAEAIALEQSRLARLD
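Compounds were preincubated with 20 nM G9a for 15 min, after which biotinylated H3K9 peptide (500 nM) and SAM (20 uM) started a 2 h room-temperature reaction. Monomethylated product was quantified by antibody-based AlphaScreen chemiluminescence.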
HP1b chromo inh: blocks HP1-beta chromodomain binding to methylated histone tails | P83916 | AlphaScreen HP1-beta / biotin-H3K9me3 peptide binding | Potency, µM (highest dose often 114 µM), for inactives: top-dose activity change, negative = inhibition, actives largely listed as inhibitors | actives 0.56% (n = 390,000) | AID 540317; also: potency is read from the fitted curve at half-maximal effect; nearly all actives have a fitted effect of over 70% in size
Target sequence (P83916 whole entry, looked up): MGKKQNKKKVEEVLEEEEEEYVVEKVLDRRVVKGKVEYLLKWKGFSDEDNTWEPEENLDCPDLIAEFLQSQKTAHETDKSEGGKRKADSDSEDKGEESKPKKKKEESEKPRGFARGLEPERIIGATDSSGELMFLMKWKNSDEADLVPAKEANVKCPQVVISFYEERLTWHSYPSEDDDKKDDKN
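HP1-beta protein (50 nM final) preincubated 30 min at room temperature with biotinylated H3(1-18)K9me3 peptide (50 nM) in PBS pH 7.4, 0.01% Tween-20, then compound added for 30 min. AlphaScreen streptavidin donor/nickel chelate acceptor beads (10 ug/mL final), 30 min dark, luminescence read.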
JMJD2A Tudor: inhibitors of human JMJD2A Tudor domain; AlphaScreen JMJD2A-Tudor / H3K4me3 peptide binding; Potency, µM (top dose mostly 114 µM), for inactives: top-dose activity change, negative = inhibition, hits mostly inhibitors; actives 4.4% (n = 390,000); AID 504339; also: potency is read from the fitted curve at half-maximal effect; % is scaled to controls: 0 for no effect and ±100 for the full control effect; nearly all actives have a fitted effect of over 50% in size
BAZ2B block: blocks human BAZ2B. actives 4.4% (n = 360,000). Q9UIF8. AID 504333. AlphaScreen BAZ2B-H3K14Ac peptide displacement. Potency, µM (highest dose often 114 µM), for the others: at the top dose activity change, negative = inhibition, hits mostly inhibitors; also: potency is read from the fitted curve at half-maximal effect; % is scaled to controls: 0 for no effect and ±100 for the full control effect; nearly all actives have a fitted effect of over 60% in size
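Complex of BAZ2B and biotin-H3K14Ac (50 nM apiece) forms over 30 min at RT, then faces library compounds up to 110 uM for another 30 min; AlphaScreen beads added, 20 min dark incubation, luminescence read.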
* hit, by the source's call; ? = inconclusive; . = not tested or not shown; [ ] = dose if it differs, or a comment. A selection: hits, their analogues and other compounds. The true share with any hit is near 10%. Unless noted, calls follow the shape of the dose curve; as a rule, active = well fitted inhibition curve with a large enough effect; inconclusive = small, poorly fitted or top-dose-only effect; inactive = no such curve, though single readings can be large or run the other way.

SMILES	CtBP-E1A inh	Six1-Eya2 inh	G9a block	HP1b chromo inh	JMJD2A Tudor	BAZ2B block
Cc1ccc([N+](=O)[O-])c(Oc2ncnc3c2oc2ccccc23)c1	.	.	-16%[59 µM]	26%	-12%	-3%
CC(=O)C1=C(O)C(=O)N(c2cc(C(C)(C)C)on2)C1c1ccc(Br)cc1 (configuration not stated)	37	20	45µM*	35%	?	-37%
O=C(Nc1ccccc1C(=O)NC(Cc1ccccc1)C(=O)O)c1ccco1 (configuration not stated)	.	9	5%	43%	-7%	4%
CC(C)Oc1ccc(C(=O)/C=C2/C(=O)Nc3ccccc32)cc1	2	4	40µM*	-4%	?	?
CCOC(=O)C(NC(=O)c1ccccc1Cl)(Nc1sc2c(c1C(N)=O)CCC2)C(F)(F)F (configuration not stated)	.	1	28µM*	17%	-20%	-1%
CC1CCN(S(=O)(=O)c2ccc3c(c2)c(=O)c(C(=O)NC(C)c2ccccc2)cn3C)CC1 (configuration not stated)	.	.	?	6%	-25%	.
Cc1ccc(-c2nc3ccccc3nc2NN)cc1	-4	7	35µM*	20%	-30%	-17%
Cc1cccc(C(c2sc3nc(-c4ccco4)nn3c2O)N2CCN(c3ccccc3F)CC2)c1 (configuration not stated)	.	.	?	-16%	?	-38%
CC1CCCC(N2CCN(C(=O)c3cccc(F)c3)CC2)C1 (configuration not stated)	21	3	?	?	4.5µM*	50µM*
O=C(O)[C@@H](O)[C@@H](O)[C@@H](O[C@H]1O[C@@H](CO)[C@@H](O)[C@@H](O)[C@@H]1O)[C@@H](O)CO	.	.	21%[21.5 µM]	.	.	.
CCOc1ccc(-n2c(SCC(=O)N3CCOCC3)nc3c([nH]c4ccccc43)c2=O)cc1	.	.	-1%[59 µM]	6%[57 µM]	-10%	2%
Cc1ccc(CCNC(=O)c2cccc(Nc3nc4ccccc4nc3-n3nc(C)cc3C)c2)cc1	.	.	2%[59 µM]	19%	-1%	3%
CSCC[C@H](NC(=O)C1CCN(C(=O)[C@@H](N)Cc2ccccc2)CC1)C(=O)O	9	5	?	19%	-1%	-2%
CCN(CC)CCN1c2ccccc2Sc2ccc3ccccc3c21	4	4	50µM*	50%	?	?
COc1ccc(Br)cc1C1C(C(=O)Nc2ccc(C)cc2C)=C(C)Nc2ncnn21 (configuration not stated)	.	.	4%[59 µM]	7%	-15%	2%
CCOc1ccc(C(C)=O)cc1N1C(=O)C2C3C=CC(O3)C2C1=O (configuration not stated)	1	2	?	28µM*	20µM*	?
Cc1ccc(NC(=O)COC(=O)CCc2nc3ccccc3c(=O)[nH]2)cc1Cl	-6	5	35µM*	30%	13%	-12%
Cc1cc(NC(=O)Nc2nnc(N(C)C3CCCCC3)s2)ccc1Br	.	.	5%[59 µM]	12%	-14%	50µM*
CC(C)C[C@@H](CN)NC(=O)c1nc[nH]c1C(=O)N[C@@H](Cc1c[nH]c2ccccc12)C(=O)CNC[C@H](C)NC(=O)c1nc[nH]c1C(=O)N[C@@H](CC(=O)O)C(=O)O	-27	-24	.	21%	56µM*	.
CCOC(=O)c1c(C)oc2c1cc(NS(=O)(=O)c1ccc(C)cc1)c1ccccc12	.	.	21%[59 µM]	20%	-7%	6%
O=C(Nc1ccncc1)c1ccc(-c2ccccc2)cc1	.	5	-4%[59 µM]	16%	-26%	-34%
Cc1cc(C)cc(C(=O)NN2CCN(C)CC2)c1	2	5	3%[12.7 µM]	-5%	22µM*	4%
c1ccc(CNc2nc3ccccc3n3cnnc23)cc1	-25	5	7%	26%	?	3%
O=C(Nc1ccc(S(=O)(=O)Nc2nccs2)cc1)C1=NN(c2ccccc2)C(=O)CC1	-15	0	45µM*	19%	-18%	-8%
O=C(CSc1oc(-c2ccco2)nc1S(=O)(=O)c1ccc(F)cc1)NCC1CCCO1 (configuration not stated)	-12	1	?	3%	-17%	11%
SMILES	CtBP-E1A inh	Six1-Eya2 inh	G9a block	HP1b chromo inh	JMJD2A Tudor	BAZ2B block
COc1ccc(Nc2nnc(SCc3cn4c(C)cccc4n3)s2)cc1	-1	-25	?	4%	-32%	?
CCN1CCN(c2cc(C)c3cc(NC(=S)NCCN(C)C)ccc3n2)CC1	-6	-5	50µM*	-34%	-15%	0%
CC(=O)Nc1ccc2c(c1)C(=Nc1ccc(C)cc1)c1ccccc1-2	-22	?	.	-2%	-27%	.
C#CC[N+]1(CC#Cc2ccccc2)CCCCC1	-15	12	19%[59 µM]	48%	-1%	-5%
Cc1ccc(C(c2ccc(C)o2)c2cccc([N+](=O)[O-])c2O)o1	?	?	40µM*	?	50µM*	40µM*
Cc1nc2ccccn2c1C(=O)NN	3	9	?	36%	-16%	?
CC(/C=N/N1CCN(Cc2ccccc2)CC1)=C\c1ccccc1	?	?	28µM*	?	45µM*	50µM*
Cc1ccc(N2C(=O)C(Cl)=C(N3CCOCC3)C2=O)cc1Cl	-2	-5	-22%[59 µM]	57%	?	-2%
COC(=O)c1cc2oc(C)cc2n1Cc1c(C)cc(C)cc1C	.	.	4µM*	20%	-24%	?
CCN(CCNC(=O)c1cccc(N2CCCC2=O)c1)c1ccccc1	-2	-2	50µM*	14%	-11%	-27%
CCOC(=O)N1CCC(N2C(=O)c3ccccc3C2Nc2ccc3c(c2)OCCO3)CC1 (configuration not stated)	-5	-6	50µM*	-6%	?	?
CCCCn1c(N)c(N(CC)C(=O)CSCc2c(C)noc2C)c(=O)[nH]c1=O	4	3	45µM*	30%	-14%	-8%

High-throughput results: PubChem, National Center for Advancing Translational Sciences (NCATS)
